# Hit rate of the full screen: of about 6,200 compounds, about 2,900 (47%) were called active. So high a share suggests a set chosen from earlier hits. The list shows a part of the results. Unmarked numbers belong to inactive results. Rule as the data show it: active = inhibition above about 50%; inactive = the rest.
# Assay: Mycobacterium tuberculosis growth inhibition, primary screen (AID 1259343)
# Conditions: inhibition: at 10 µM, active compounds read high; outcome: 10 uM
row,SMILES,inhibition
1,CSc1ncc(CN2CCCC(C(=O)c3ccc(Oc4ccccc4)cc3)C2)cn1 (centres undefined),92.1% (active)
2,Cn1nnc2c(Nc3ccc(OC(F)F)cc3)ncnc21,72% (active)
3,CCCCCCSC1=C(C#N)C2(CCCC2)C(C#N)C(=O)N1 (centres undefined),inactive
4,CCOC(=O)CSc1ccc(NC(=O)c2ccc(C)cc2)nn1,93.7% (active)
5,Oc1ccc(Nc2nc3nonc3nc2Nc2cccc(Br)c2)cc1,49.2%
6,COc1cc(C)c2c(=O)cc(-c3ccccc3)oc2c1,47.7%
7,Cc1cccc(C(=O)O)c1O,23.2%
8,CC1CN(C(=O)CN2CCc3sccc3C2c2cccc(F)c2)CCN1C(=O)Nc1ccc([N+](=O)[O-])cc1 (centres undefined),-36.2%
9,COc1cccc(C(=O)Nc2cc(C)nn2-c2nc(C)c(C)c(=O)[nH]2)c1OC,7.56%
10,C=CCN=c1scc(-c2ccc(Br)cc2)n1N=Cc1cccnc1,-5.61%
11,Cc1nc([N+](=O)[O-])cn1CCC(=O)NOCc1ccccc1,-5.24%
12,O=C1CC(c2ccc3c(c2)OCCO3)Oc2ccc(Br)cc21 (centres undefined),inactive
13,CN=c1scc(-c2ccc(F)cc2)n1N=Cc1ccccc1Br,-41.8%
14,COc1ccc2c(=O)c(Oc3ccc(Cl)cc3)coc2c1,0.4%
15,O=C(Nc1ccc(-c2cscn2)cc1)C1CCCN(C(=O)Cc2ccccc2F)C1 (centres undefined),33.2%
16,COc1ccc(OCCCCOc2ccccc2F)cc1,57.2% (active)
17,COCCNC(=S)NN=C(C)c1ccc(Cl)s1,79.3% (active)
18,O=C(O)c1cnc(/C=C/c2cc(Cl)c3c(c2)OCCCO3)s1,85.9% (active)
19,O=C(Nc1ccc(-c2cscn2)cc1)C1CCCN(Cc2ccon2)C1 (centres undefined),inactive
20,Cc1cc(-c2nc3cccnc3s2)ccc1NS(=O)(=O)c1ccc(F)cc1F,74.7% (active)
21,CC(C)(Oc1ccc(Cl)cc1)C(=O)NCc1ccoc1,24.1%
22,Nc1ccc(Cl)c(-c2nc3ccccc3o2)c1,-33.1%

row,SMILES,inhibition
1,CC(C)Cc1ccc(C(C)NC(=O)Cn2ccsc2=O)cc1 (centres undefined),92.5% (active)
2,FC(F)(F)c1ccc(-c2cnnc(N3CCC(c4ccncc4)CC3)n2)cc1,37.4%
3,Oc1ccc(-c2nc3c4cnn(-c5ccccc5Cl)c4ncn3n2)cc1,44.1%
4,O=C(NCCc1ccc(Br)s1)C1CCC1,-26.3%
5,Cc1c(C(=O)N2CCC(C(N)=O)CC2)nnn1-c1nc(-c2ccccc2)cs1,20.4%
6,O=[N+]([O-])c1ccc(C=NNc2ccnc3cc(Cl)ccc23)o1,99.4% (active)
7,C=CC[C@H]1CC(C)=C[C@H](CC=C)N1Cc1ncccc1C(=O)O,-5.55%
8,CCOc1cccc(OCCCOc2ccc([N+](=O)[O-])cc2)c1,86% (active)
9,CS(=O)(=O)NC(=O)c1ccc(Oc2ccc(F)cc2F)cc1,72.8% (active)
10,Brc1c(-c2ccccc2)nc2ccccn12,40%
11,C=CCSc1nnc(COc2ccccc2)o1,95.2% (active)
12,c1ccc(C(Cn2cncn2)NCc2cccs2)cc1 (centres undefined),-11.6%
13,Cc1ccn2cc(C(=O)Nc3nc4ccccc4s3)nc2c1,50.8% (active)
14,Cc1cc(=O)[nH]c(-n2nc(C3CC3)cc2NC(=O)c2ccc(F)c(F)c2)n1,99.9% (active)
15,O=C(NCCCCCC(=O)N1CCC(c2ccccc2)CC1)OCc1ccccc1,70.8% (active)
16,CNS(=O)(=O)Cc1ccc(CNc2ccc(C(F)(F)F)cn2)cc1,50.3% (active)
17,COC(=O)COc1ccc2c(=O)c(Oc3ccc(OC)cc3)coc2c1,8.04%
18,N#Cc1ccc(CON=Cc2ccccc2OC(F)F)cc1,52.2% (active)
19,COc1ccc2cc(C(=O)C3CCCN(C(=O)CCC(=O)c4ccc(F)cc4)C3)ccc2c1 (centres undefined),87.2% (active)
20,O=C(Cc1cccc(Cl)c1)N1CCOC(COc2cccc(C(F)(F)F)c2)C1 (centres undefined),17.4%
21,Fc1ccccc1Cc1noc(CN2CCCN(Cc3ccccc3F)CC2)n1,34%
22,CCCCNC(=S)NNc1ncnc2sc(C)c(C)c12,65.6% (active)

row,SMILES,inhibition
1,NC(=O)c1ccccc1OCc1ccccc1C(F)(F)F,42.9%
2,CCOc1ccc(C(=O)Nc2cc(C)nn2-c2nc(C)c(C)c(=O)[nH]2)cc1OCC,98.7% (active)
3,O=[N+]([O-])c1cnc(Nc2ccc(Cl)cc2)c([N+](=O)[O-])c1,58.3% (active)
4,CCOc1ccc(/C=N\Nc2nc(-c3ccc(OC)c(OC)c3)cs2)cc1,79.8% (active)
5,COc1ccc(CCNc2ncnc3[nH]ncc23)cc1,8.19%
6,O=C1CC(c2ccc(O)cc2)Oc2ccccc21 (centres undefined),72.9% (active)
7,Oc1ccc(C=NNc2ncc(C(F)(F)F)cc2Cl)c(O)c1O,17.8%
8,O=C(NCc1ccncc1)c1ccc(-c2ccc(C3CCCCC3)cc2)s1,8.46%
9,CCN(CC)c1ccc(CN(C)S(=O)(=O)c2ccc(F)cc2)cc1,33.5%
10,COc1ccccc1NC(=O)N(Cc1ccsc1)C1CC1,16%
11,COc1cccc(OC)c1OCCOc1ccc(Br)cc1Cl,82% (active)
12,COc1ccc(-c2cc(CNC(=O)C3CC3)no2)cc1,30.7%
13,CCN=c1scc(-c2ccc(F)cc2)n1N=Cc1ccc2c(c1)OCCO2,4%
14,CC(C)c1ccc(C(N)=S)cc1,99.7% (active)
15,O=C(NC1CCCCCC1)c1ccco1,55.1% (active)
16,O=c1cc(CSc2nnc(-c3ccc(Cl)s3)o2)occ1O,80.1% (active)
17,COc1cc2c(cc1/C=C/C(=O)N1CCc3ccccc31)OC(C)C2 (centres undefined),59.3% (active)
18,Cc1ccccc1N=C1NN=C(c2ccccc2F)CS1,68.3% (active)
19,O=C1CC(Nc2ccc3c(c2)OCCCO3)C(=O)N1CCc1ccccc1F (centres undefined),53.9% (active)
20,Cc1ccc(-n2cc(-c3ccccc3)c3c(NCCCO)ncnc32)cc1Cl,inactive
